CYP2C19 inh: inhibitors of human CYP2C19; P33261; AID 778; CYP2C19 Supersomes, luciferin-H EGE luminescence, 30 min; inhibition, % at 5 µM; 96,000 compounds, 21% hits;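 active = CYP2C19 inhibition above a set limit at 5 µM in the primary screen, cut at about 50% in these data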;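 also: plate controls were negative control wells for no effect and 2.5 mM tranylcypromine positive control for full effect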
PostGolgi yeast: growth inhibition of a yeast mutant, post-Golgi transport screen; post-Golgi transport phenotypic cell assay; inhibition, % at 10 µM; 98,000 compounds, 0.9% hits;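 also: yeast cells grown in 1536-well plates; yeast grown about 18 h at 30C before absorbance read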
CYP2C19 activ: cytochrome P450 2C19 (human) activation; P33261; recombinant CYP2C19, luciferin-H EGE luminescence; active compounds read high; 0 = fully inhibited enzyme, 1 = untreated enzyme; activation factor at 5 µM; 96,000 tested, under 10 active;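 active = activation factor of at least 2 at 5 µM in the primary screen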;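 also: 0 = wells with 2.5 mM tranylcypromine and 1 = vehicle-only wells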
CYP2C9 inhib: blocks human cytochrome P450 2C9; P11712; 96,000 compounds, 20% hits; inhibition, % at 5 µM; CYP2C9 Supersomes, luciferin-H conversion, luminescence;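 active = blocking of liver enzyme CYP2C9 beyond about 50% at 5 µM, limit read from the data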
Target sequence (P11712 whole entry, looked up): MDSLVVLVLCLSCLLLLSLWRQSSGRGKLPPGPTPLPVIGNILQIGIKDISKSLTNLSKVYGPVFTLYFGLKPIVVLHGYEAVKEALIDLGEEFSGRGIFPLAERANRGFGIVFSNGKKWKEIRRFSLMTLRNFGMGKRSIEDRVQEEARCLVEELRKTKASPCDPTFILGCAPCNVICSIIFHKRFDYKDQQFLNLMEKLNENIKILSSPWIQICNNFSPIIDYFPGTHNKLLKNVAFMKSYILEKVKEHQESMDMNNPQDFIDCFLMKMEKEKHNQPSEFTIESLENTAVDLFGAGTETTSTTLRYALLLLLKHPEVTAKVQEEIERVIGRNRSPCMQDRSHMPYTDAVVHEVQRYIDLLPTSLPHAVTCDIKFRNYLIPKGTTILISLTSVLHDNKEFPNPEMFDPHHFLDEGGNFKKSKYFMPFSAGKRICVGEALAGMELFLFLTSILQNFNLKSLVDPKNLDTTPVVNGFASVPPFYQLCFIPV
PostGolgi ctrl: yeast control strain growth, post-Golgi counter-screen | efflux-deficient yeast background strain, growth absorbance A615, 16 h | inhibition, % at 10 µM | 98,000 compounds, 5% hits
CYP2C9 activ: CYP2C9 (human) activation; P11712; recombinant CYP2C9, luciferin-H conversion, luminescence; active compounds read high; factor 1 = untreated enzyme, 0 = blocked; activation factor at 5 µM; 96,000 compounds, 1.4% hits;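 active = activation factor of 2 or more for CYP2C9 at a 5 µM dose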;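 also: 0 = sulfaphenazole-blocked wells and 1 = vehicle-only wells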
Active calls of the source: *. Only a sample is shown. Rule as the data show it, unless noted: active = inhibition above about 30%; inactive = the rest.

Results for O=S(=O)(Nc1nc(-c2sccc2Cl)cs1)c1cc(Cl)ccc1Cl ?
CYP2C19 inh: 90*; PostGolgi yeast: -2; CYP2C19 activ: 0.1; CYP2C9 inhib: 99*; PostGolgi ctrl: 35*; CYP2C9 activ: 0

Results for Cc1ccc(C(=O)CCCn2nnc(-c3cccnc3)n2)cc1C ?
CYP2C19 inh: 80*; PostGolgi yeast: 16; CYP2C19 activ: 0.2; CYP2C9 inhib: 55*; PostGolgi ctrl: 5; CYP2C9 activ: 0.4

How did Cn1c(=O)c2[nH]c(N3CCOCC3)nc2n(-c2ccccc2)c1=O do in these assays?
CYP2C19 inh: 2; PostGolgi yeast: -1; CYP2C19 activ: 1; CYP2C9 inhib: 0; PostGolgi ctrl: -6; CYP2C9 activ: 1

What do the screens show for `O=C(Cn1cnc2ccccc2c1=O)Nc1ccc2c(c1)OCCO2`?
CYP2C19 inh: -6; PostGolgi yeast: -8; CYP2C19 activ: 1.1; CYP2C9 inhib: 21; PostGolgi ctrl: -5; CYP2C9 activ: 0.8

How did CCOc1ccc(-c2nc(-c3ccccc3C)no2)cc1 do in these assays?
CYP2C19 inh: 26; CYP2C19 activ: 0.7; CYP2C9 inhib: -27; CYP2C9 activ: 1.3

How did CCNc1ccc2c(Cl)cc(=O)oc2c1 do in these assays?
CYP2C19 inh: -5; PostGolgi yeast: -2; CYP2C19 activ: 1; CYP2C9 inhib: 0; PostGolgi ctrl: 2; CYP2C9 activ: 1

How did CCOC(=O)Cn1c(=O)n(C2CCCC2)c(=O)c2ccccc21 do in these assays?
CYP2C19 inh: 91*; PostGolgi yeast: 22; CYP2C19 activ: 0.1; CYP2C9 inhib: 77*; PostGolgi ctrl: -4; CYP2C9 activ: 0.2

Results for COc1ccccc1NC(=O)CS(=O)(=O)c1cccc2nsnc12 ?
CYP2C19 inh: 40; PostGolgi yeast: -4; CYP2C19 activ: 0.6; CYP2C9 inhib: -154; PostGolgi ctrl: 7; CYP2C9 activ: 2.5*

How did O=C(Nc1nncs1)C1COc2ccccc2O1 (centres undefined) do in these assays?
CYP2C19 inh: 3; PostGolgi yeast: -4; CYP2C19 activ: 1; CYP2C9 inhib: 28; PostGolgi ctrl: 6; CYP2C9 activ: 0.7

How did CCCN1CCN(C(=O)C2CCN(S(=O)(=O)c3ccc4c(c3)oc(=O)n4C)CC2)CC1 do in these assays?
CYP2C19 inh: -10; PostGolgi yeast: -11; CYP2C19 activ: 1.1; CYP2C9 inhib: -4; PostGolgi ctrl: -2; CYP2C9 activ: 1

Results for COc1ccc(C(=O)Nc2ccc(F)cc2F)cc1OC ?
CYP2C19 inh: -1; PostGolgi yeast: -1; CYP2C19 activ: 1; CYP2C9 inhib: -25; PostGolgi ctrl: 9; CYP2C9 activ: 1.3

Results for Cc1cc2cc(CN(Cc3ccc4c(c3)OCO4)Cc3nnnn3C3CCCC3)c(=O)[nH]c2cc1C ?
CYP2C19 inh: 5; PostGolgi yeast: 3; CYP2C19 activ: 0.9; CYP2C9 inhib: 0; PostGolgi ctrl: 4; CYP2C9 activ: 1

Results for CC1(C)Nc2ccccc2N(CC(=O)N2CCCCC2)C1=O ?
CYP2C19 inh: -4; PostGolgi yeast: -3; CYP2C19 activ: 1; CYP2C9 inhib: 13; PostGolgi ctrl: 8; CYP2C9 activ: 0.9

How did CCN(CC)C(=O)c1ccc(C(=O)c2ccccc2)cc1 do in these assays?
CYP2C19 inh: 13; PostGolgi yeast: 4; CYP2C19 activ: 0.9; CYP2C9 inhib: 11; PostGolgi ctrl: 0; CYP2C9 activ: 0.9

What do the screens show for `CN(C)CCCNc1oc(-c2cccc(Cl)c2)nc1C#N`?
CYP2C19 inh: 11; PostGolgi yeast: 8; CYP2C19 activ: 0.9; CYP2C9 inhib: 4; PostGolgi ctrl: -1; CYP2C9 activ: 1

Results for COc1ccc(S(=O)(=O)N2CCSC2c2ccc(N)cc2)cc1 (centres undefined) ?
CYP2C19 inh: 97*; PostGolgi yeast: -1; CYP2C19 activ: 0; CYP2C9 inhib: 36; PostGolgi ctrl: 1; CYP2C9 activ: 0.6

How did CCOC(=O)c1c(C)n(C)c2ccc(OCC(O)Cn3nc(C)cc3C)cc12 (centres undefined) do in these assays?
CYP2C19 inh: 78*; PostGolgi yeast: 2; CYP2C19 activ: 0.2; CYP2C9 inhib: 74*; PostGolgi ctrl: 0; CYP2C9 activ: 0.3

What do the screens show for `CNc1nc(-c2c[nH]c3ccccc23)cs1`?
CYP2C19 inh: 73*; PostGolgi yeast: -2; CYP2C19 activ: 0.3; CYP2C9 inhib: 78*; PostGolgi ctrl: 2; CYP2C9 activ: 0.2

Screening data deposited in PubChem BioAssay by several laboratories.
